Test results: the supplement of paper PMC3558484

System: H1 OCT4-GFP hESC
Experiment: survival Z score in repeat assay, Calcein AM perimeter-filtered objects (vs plate mean) (Z score (SD)); higher = more surviving cells, active = 3 or more
Details: 10 µM, 2 days, cells per well: 1500, rescreen
Experimental: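 Top perimeter-filtered hits were cherry-picked and rescreened in the same Calcein AM assay (H1 OCT4-GFP hESCs, 1500 cells/well, 10 µM, 2 days, objects with perimeter ≥100 µm). Results are per-plate Z scores; a hit is Z ≥3.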

SMILES | survival Z score in repeat assay
CC(N/C(=N\C#N)Nc1ccncc1)C(C)(C)C (configuration not stated) [Pinacidil] | 0.345 (inactive)
O=S(=O)(c1cccc2cnccc12)N1CCCNCC1 | 4.63 (active)
